# Records with an inconclusive call do not appear. A call without a number means that no potency is given here. The source made the active and inactive calls. Calls come from the whole dose curve; as a rule, active = well fitted inhibition curve with a large enough effect; inconclusive = small, poorly fitted or top-dose-only effect; inactive = flat fitted curve, though single readings scatter.
# Experiments:
# Assay in all cases: qHTS profiling for inhibitors of Plasmodium falciparum proliferation (AID 504749); note: nearly all actives have a fitted effect of over 60% in size
# Details in all cases: P. falciparum in erythrocytes, SYBR Green DNA, 72 h; series mostly up to 28.7 µM
# [1] = tested on: CP237
# Outline: (§1)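 P. falciparum-infected erythrocytes (0.3% parasitemia, 2.5% hematocrit final) were exposed to compounds for 72 h at 37 C in 5% CO2, then lysed with SYBR Green buffer overnight at room temperature; parasite DNA fluorescence was normalized to artemisinin and DMSO controls.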
# [2] = tested on: CP238
# Outline: as §1
# [3] = tested on: CP247
# Outline: as §1
# [4] = tested on: CP250
# Outline: as §1
# [5] = tested on: CP252
# Outline: as §1
# [6] = tested on: CP256
# Outline: as §1
# [7] = tested on: CP260
# Outline: as §1
# [8] = tested on: CP262
# Outline: as §1
# [9] = tested on: CP265
# Outline: as §1
# [10] = tested on: CP266
# Outline: as §1
# [11] = tested on: CP268
# Outline: as §1
# [12] = tested on: CP269
# Outline: as §1
# [13] = tested on: CP286
# Outline: as §1
# [14] = tested on: CP291
# Outline: as §1
# [15] = tested on: CP305
# Outline: as §1
# [16] = tested on: CP315
# Outline: as §1
# [17] = tested on: CP325
# Outline: as §1
# [18] = tested on: CP329
# Outline: as §1
# [19] = tested on: CP335
# Outline: as §1
# [20] = tested on: CP297
# Outline: as §1
# Potency is the fitted concentration of half-maximal effect.
Compound,Potency [1],Potency [2],Potency [3],Potency [4],Potency [5],Potency [6],Potency [7],Potency [8],Potency [9],Potency [10],Potency [11],Potency [12],Potency [13],Potency [14],Potency [15],Potency [16],Potency [17],Potency [18],Potency [19],Potency [20]
OC[C@H]1O[C@@H]2O[C@H]3[C@H](O)[C@@H](O)[C@@H](O[C@H]4[C@H](O)[C@@H](O)[C@@H](O[C@H]5[C@H](O)[C@@H](O)[C@@H](O[C@H]6[C@H](O)[C@@H](O)[C@@H](O[C@H]7[C@H](O)[C@@H](O)[C@@H](O[C@H]8[C@H](O)[C@@H](O)[C@@H](O[C@H]1[C@H](O)[C@H]2O)O[C@@H]8CO)O[C@@H]7CO)O[C@@H]6CO)O[C@@H]5CO)O[C@@H]4CO)O[C@@H]3CO,inactive,inactive,inactive,inactive,inactive,inactive,inactive,inactive,inactive,inactive,inactive,inactive,inactive,inactive,inactive,inactive,inactive,inactive,inactive,
O=C(c1ccc(F)cc1)C1CCN(CCn2c(=S)[nH]c3ccccc3c2=O)CC1,5.01 µM (active),7.94 µM (active),4.47 µM (active),10 µM (active),6.31 µM (active),8.91 µM (active),3.16 µM (active),,7.94 µM (active),7.57 µM (active),6.01 µM (active),6.75 µM (active),3.98 µM (active),6.75 µM (active),6.75 µM (active),15.1 µM (active),7.57 µM (active),6.75 µM (active),,6.75 µM (active)
O=C(Nc1cccc(C2=NCCN2)c1)Nc1cccc(C2=NCCN2)c1,6.31 µM (active),6.31 µM (active),2.82 µM (active),3.55 µM (active),3.16 µM (active),0.708 µM (active),2.51 µM (active),4.78 µM (active),,,15.1 µM (active),12 µM (active),2 µM (active),15.1 µM (active),7.57 µM (active),16.9 µM (active),,13.5 µM (active),12 µM (active),13.5 µM (active)
O=C1C(=O)c2ccccc2C(O)=C1C1CCC(c2ccc(Cl)cc2)CC1 (stereo unspecified),0.0011 µM (active),0.005 µM (active),0.0022 µM (active),0.0028 µM (active),0.0032 µM (active),0.0016 µM (active),0.0008 µM (active),,0.0006 µM (active),0.0064 µM (active),0.0057 µM (active),0.0051 µM (active),0.0011 µM (active),0.0064 µM (active),0.0051 µM (active),0.0057 µM (active),0.0064 µM (active),,0.0032 µM (active),
CCOC(=O)c1c(N)sc2c1CCN(Cc1ccccc1)C2,7.94 µM (active),5.62 µM (active),3.98 µM (active),5.01 µM (active),7.94 µM (active),5.01 µM (active),6.31 µM (active),,,12 µM (active),7.57 µM (active),6.01 µM (active),5.62 µM (active),8.49 µM (active),6.01 µM (active),6.75 µM (active),4.78 µM (active),4.78 µM (active),4.26 µM (active),7.57 µM (active)
O=C(O)CCC(=O)Nc1ccc(S(=O)(=O)Nc2nccs2)cc1,inactive,inactive,inactive,inactive,inactive,inactive,inactive,inactive,inactive,inactive,inactive,inactive,inactive,inactive,inactive,inactive,,inactive,inactive,inactive
CC(=O)N[C@@H](CCC(=O)O)C(=O)O,inactive,inactive,inactive,inactive,inactive,inactive,inactive,inactive,inactive,inactive,inactive,inactive,inactive,,inactive,inactive,inactive,inactive,inactive,inactive
CCNC(=O)/C=C/c1cccc(Br)c1,inactive,inactive,,,,,,inactive,,inactive,inactive,inactive,inactive,inactive,inactive,inactive,inactive,inactive,inactive,inactive
